Screening data (PubChem BioAssay)
FXIIa mix inh: factor XIIa (human) inhibition, mixture screen. purified FXIIa, fluorogenic substrate, pooled mixtures. P00748. inhibition, % at 5 µM. hit rate 0.2% among 62,000;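 note: 0% = enzyme without compound and 100% = no enzyme blank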
D1 allo mod: D1 dopamine receptor (human) allosteric modulation; P21728; hit rate 5.9% among 58,000; HEK293 D1, CRE-luciferase, dopamine EC30 potentiation; actives deviate in either direction; B-score at 10 µM;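 active = luminescence count or its row- and column-corrected plate score outside the 99.7% band of the plate's sample wells, on either side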
M1 antagonist: blocks the rat M1 muscarinic receptor response to acetylcholine; P08482; CHO-M1 cells, Fluo-4 calcium, ACh EC80 antagonist mode; active compounds read low; B-score at 10 µM; hit rate 3.4% among 64,000; AID 628;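 active = calcium fluorescence response, raw or row-and-column corrected B-score, differing from the plate sample mean either way at a set confidence level, mostly lower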
M1 ag: activates the M1 muscarinic receptor. CHO-M1 cells, Fluo-4 calcium fluorescence, agonist mode; active compounds read high. B-score at 10 µM. hit rate 3% among 64,000;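 active = fluorescence rise, raw or as B-score row- and column-corrected plate score, outside the 99.7% band of its plate's samples, either direction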
FXIa inh mix: blocks human factor XIa in pooled compound mixtures. purified FXIa, fluorogenic substrate. inhibition, % at 5 µM. hit rate 0.19% among 62,000. AID 680;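 note: each value is inhibition by a whole ten-compound pool holding the compound; 0% = enzyme with no mixture and 100% = wells lacking enzyme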
Target sequence (P03951 19-387 limits assumed): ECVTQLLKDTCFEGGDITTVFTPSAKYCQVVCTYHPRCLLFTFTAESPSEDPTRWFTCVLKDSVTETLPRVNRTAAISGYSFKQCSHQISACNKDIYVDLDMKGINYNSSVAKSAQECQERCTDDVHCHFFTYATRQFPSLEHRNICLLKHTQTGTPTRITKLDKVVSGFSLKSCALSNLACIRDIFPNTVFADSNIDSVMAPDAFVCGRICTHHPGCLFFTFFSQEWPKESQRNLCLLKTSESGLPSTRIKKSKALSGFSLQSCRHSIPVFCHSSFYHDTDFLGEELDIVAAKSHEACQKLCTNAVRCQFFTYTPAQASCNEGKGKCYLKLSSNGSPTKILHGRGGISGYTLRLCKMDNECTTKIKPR
Target sequence (P03951 388-625 limits assumed): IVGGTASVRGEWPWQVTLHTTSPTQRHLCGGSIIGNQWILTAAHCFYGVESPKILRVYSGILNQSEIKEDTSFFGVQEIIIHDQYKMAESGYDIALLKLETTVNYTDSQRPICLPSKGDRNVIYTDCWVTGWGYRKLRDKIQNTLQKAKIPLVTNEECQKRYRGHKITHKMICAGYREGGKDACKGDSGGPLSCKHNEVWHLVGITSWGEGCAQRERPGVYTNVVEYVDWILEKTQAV
hDAT+cocaine: modulates human dopamine transporter uptake under cocaine; Q01959; hit rate 1.3% among 110,000; LLC-PK1 hDAT cells, [14C]-dopamine uptake with cocaine IC80; actives deviate in either direction; B-score at 10 µM;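 active = Z score or B-score, a plate-position-corrected score, falls beyond the plate's 99.7% confidence bounds, in either direction; inactive = both scores lie inside the 99.7% bounds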;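 note: scored against the spread of the other compound wells on the same plate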
M1 ag confirm: rat M1 muscarinic agonism, confirmation | shares compounds with M1 ag | CHO-M1 cells, Fluo-4 calcium fluorescence, agonist mode; actives lie on both sides | fluorescence change (max-min) at 10 µM | hit rate 19% among 1,700;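 active = fluorescence change differs from the solvent-only DMSO control mean at a set confidence level in both duplicate runs; inconclusive = differs from solvent-only control mean in just one of two runs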;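 note: an EC20 dose of acetylcholine follows compound addition during the same imaging run; raw fluorescence intensity difference in instrument units with no normalization to controls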
M4 ag counter: rat M4 muscarinic agonism, M1 counter-screen. shares compounds with M1 ag. CHO M4/Gqi5 cells, Fluo-4 calcium fluorescence, agonist mode; actives lie on both sides. fluorescence change (max-min) at 10 µM. hit rate 9% among 1,700. AID 1741;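 active = fluorescence change differing from the plate's solvent-only control wells at 99.7% confidence in both duplicates, whether higher or lower; inconclusive = differs from solvent controls in only one of two duplicates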
* = called active by the depositor. A selection: hits, their analogues and other compounds. The true share with any hit is near 7.4%. Cut-off read from the data, not from the text of the source, unless noted: active = inhibition above about 20% (passing the limit was not always enough); inactive = the rest.

Screening Cc1c(C(=O)N2CCc3ccccc3C2)sc2nc(-c3ccccc3)cn12 returned D1 allo mod 0.39, M1 antagonist -0.5, M1 ag 2.4*, hDAT+cocaine 2.3, M1 ag confirm -16 and M4 ag counter inconclusive.
Cc1nc2ccccc2c2oc(C(=O)NCc3ccc4c(c3)OCO4)cc12 was read as FXIIa mix inh 6, D1 allo mod -2.2, M1 antagonist -2*, M1 ag 2.6*, FXIa inh mix 7, hDAT+cocaine 0.22, M1 ag confirm -8.3 and M4 ag counter -35.
`CS(=O)(=O)c1ccc2nc(NC(=O)CC3CCCC3)sc2c1` gave FXIIa mix inh -1, D1 allo mod 1.9, M1 antagonist 0.74, M1 ag -0.097, FXIa inh mix 0 and hDAT+cocaine 1.8.
For N#Cc1cnc2sc3ccccc3n2c1=N the results were FXIIa mix inh 11, D1 allo mod 1.2, M1 antagonist -0.1, M1 ag -2.4*, FXIa inh mix 5, hDAT+cocaine -0.21, M1 ag confirm 36 and M4 ag counter -10.
`CC1CCCCN1C(=O)Nc1cccc(Cl)c1` (stereo not given) gave FXIIa mix inh 2, D1 allo mod 0.79, M1 antagonist -19*, M1 ag 16*, FXIa inh mix 2, hDAT+cocaine 0.1, M1 ag confirm inconclusive and M4 ag counter -59.
For CCN=C1SC(CC(=O)Nc2sc(C)c(C)c2C(=O)OC)C(=O)N1CC (stereo not given) the results were FXIIa mix inh 1, D1 allo mod 1.1, M1 antagonist 0.18, M1 ag -0.61, FXIa inh mix -10 and hDAT+cocaine -0.54.
Screening COc1ccc(-c2c(C)nn(-c3ccccc3)c2N)cc1OC returned hDAT+cocaine 1.4.
CCC1(CC)Cc2ccccc2C(N)=C1C#N was read as FXIIa mix inh 6, M1 antagonist -1.5, M1 ag 1.1, FXIa inh mix 4 and hDAT+cocaine -0.91.
Screening CN(C)CCCNC(=O)CCc1nc2ccccc2c(=O)[nH]1 returned hDAT+cocaine -0.76.
For Cc1ccc(-c2cc(C(=O)N3CCN(c4ncccn4)CC3)c3ccccc3n2)cc1 the results were FXIIa mix inh 7, D1 allo mod -0.29, M1 antagonist -1.8, M1 ag 8.8*, FXIa inh mix 6, hDAT+cocaine 1.4, M1 ag confirm -16 and M4 ag counter -111*.
COc1cc2c(cc1OC)C(COc1ccc(F)cc1)N(C(=O)c1ccco1)CC2 (stereo not given) was read as FXIIa mix inh 3, D1 allo mod 0.89, M1 antagonist -1.2, M1 ag 7.9*, FXIa inh mix 4, hDAT+cocaine 0.18, M1 ag confirm -2.1 and M4 ag counter -15.
CCN=C1SC(CC(=O)Nc2ccc(N3CCOCC3)cc2)C(=O)N1CC (stereo not given) was read as FXIIa mix inh 9, D1 allo mod 1.1, M1 antagonist -0.66, M1 ag 2.8*, FXIa inh mix 8, hDAT+cocaine -0.79, M1 ag confirm inconclusive and M4 ag counter -52.
`Cc1ccc(-c2nnc3c4ccccc4c(C)nn23)cc1S(=O)(=O)N1CCN(CCO)CC1` gave FXIIa mix inh 2, D1 allo mod 2.1, M1 antagonist -1.6, M1 ag 4.2*, FXIa inh mix 4, hDAT+cocaine 0.63, M1 ag confirm -0.23 and M4 ag counter -20.
Screening CCCCNC(=O)CC1Nc2ccccc2NC1=O (stereo not given) returned FXIIa mix inh 1, D1 allo mod -0.56, M1 antagonist -0.48, M1 ag 7.9*, FXIa inh mix 5, hDAT+cocaine 0.35, M1 ag confirm 30 and M4 ag counter inconclusive.
CCSC1=C(C#N)C(c2cccc(O)c2)CC(=O)N1 (stereo not given) was read as FXIIa mix inh -5, D1 allo mod -0.0046, M1 antagonist 0.28, M1 ag 0.39, FXIa inh mix 7 and hDAT+cocaine -0.018.
`CCN(CC)CCNc1c2c(c(C#N)c3nc4ccccc4n13)CCCC2` gave hDAT+cocaine -1.2.
Screening Cc1ccc(CC(=O)NCc2ccc3c(c2)OCO3)cc1 returned hDAT+cocaine -1.9.
For O=S(=O)(c1ccc(N2CCOCC2)nc1)N1CCOCC1 the results were hDAT+cocaine -0.96.
`CN(C)CCNC(=O)C12CC3(C)CC(C)(CC(C)(C3)C1)C2` gave FXIIa mix inh -15, M1 antagonist -0.94, M1 ag 3.3*, FXIa inh mix 5, hDAT+cocaine -2.6, M1 ag confirm inconclusive and M4 ag counter -70.
CCN=C1SC(CC(=O)NCCc2ccc(OC)cc2)C(=O)N1CC (stereo not given) was read as hDAT+cocaine 0.72.
Screening CCCCCNC(=O)C(C#N)c1nc2ccccc2nc1N1CCCC1 (stereo not given) returned FXIIa mix inh 6, D1 allo mod 0.84, M1 antagonist -2.4*, M1 ag 282*, FXIa inh mix -9, hDAT+cocaine -0.12, M1 ag confirm 1609* and M4 ag counter 1437*.
`CN1CCCc2cc(C=O)ccc21` gave hDAT+cocaine 1.1.
`CCOC(=O)Cn1c2ccc(OC)cc2c2nc3ccccc3nc21` gave FXIIa mix inh 6, D1 allo mod 0.03, M1 antagonist -0.2, M1 ag 19*, FXIa inh mix 5, hDAT+cocaine -1.5, M1 ag confirm -10 and M4 ag counter -21.
CCOC(=O)c1sc2nc(N3CCOCC3)c3c(c2c1N)CCC3 was read as FXIIa mix inh 8, D1 allo mod 0.95, M1 antagonist -0.4, M1 ag 2*, FXIa inh mix -1, hDAT+cocaine -0.018, M1 ag confirm inconclusive and M4 ag counter -44.
